ELG1 DNA repair: qHTS screen for small molecules that inhibit ELG1-dependent DNA repair in human embryonic kidney (HEK293T) cells expressing luciferase-tagged ELG1; Potency, µM (highest dose often 46.1 µM), without a hit: at the top dose activity change, negative = inhibition, most hits filed as inhibitors; 330,000 compounds, 2.3% hits; HEK293T ELG1-luciferase reporter, luminescence, 16 h; DNA damage induced by 5-fluorouridine; AID 504467, 2011; also: potency is read from the fitted curve at half-maximal effect; % is scaled to controls: 0 for no effect and ±100 for the full control effect; nearly all actives have a fitted effect of over 55% in size
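HEK293T cells expressing luciferase-tagged ELG1 (2,000/well) received 5-Fluorouridine plus compound or DMSO for 16 hr at 37 °C. Luciferase was read by ONE-Glo luminescence after 30 min at room temperature.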
FUS yeast rescue: qHTS for Suppressors of FUS Proteinopathy: Primary screen using FUS-linked yeast assay; S. cerevisiae FUS-expressing, growth rescue, OD600, 24 h; Potency, µM (top dose mostly 76.6 µM), actives largely listed as activators; 390,000 compounds, 0.24% hits; AID 1347120, 2019;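 also: potency is read from the fitted curve at half-maximal effect; plate controls were DMSO vehicle for no effect and reference control for full effect; nearly all actives have a fitted effect of over 55% in size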
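Quantitative HTS measuring growth restoration of FUS-toxic yeast. Galactose-induced cells (OD 0.005) were exposed 24hr at 30C to compounds at several concentrations, then absorbance at 600 nm was recorded.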
TRPV1 agonist: HTS Assay for Compounds that Act as Agonists of the Vanilloid Receptor 1. TRPV1-expressing cells, Fluo-8 calcium influx, agonist mode. activation, % at 8.33 µM. 320,000 compounds, 0.19% hits. Transient receptor potential cation channel subfamily V member 1 (Homo sapiens), Q8NER1; in the data active = activation above about 80%; inconclusive = between about 30% and that limit; also: 0% is about no effect
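TRPV1-expressing cells were cultured overnight at 35.5C and loaded with Fluo-8 calcium dye for 40 to 90 min at room temperature. After a 10 s baseline, compound was added and calcium influx was read kinetically for 3 min (ex 480/em 520 nm).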
TRPV1 potentiator: HTS Assay for Compounds that Act as Potentiators of the Vanilloid Receptor 1 | Transient receptor potential cation channel subfamily V member 1 (Homo sapiens), Q8NER1 | TRPV1-expressing cells, Fluo-8 calcium influx, capsaicin EC20 potentiation | potentiation, % at 8.33 µM | 320,000 compounds, 0.02% hits | AID 540277, 2011; in the data active = potentiation above about 80%; inconclusive = between about 30% and that limit; also: 0% is about no effect
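TRPV1-expressing cells were cultured overnight at 35.5C and loaded with Fluo-8 calcium dye for 40 to 90 min at room temperature. After a 10 s baseline, compound was added and calcium influx was read kinetically for 3 min (ex 480/em 520 nm).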
Giardia killer: Small Molecules that selectively kill Giardia lamblia: qHTS; Giardia lamblia trophozoite viability; activity change, % at 7.66 µM, hits read low; 340,000 compounds, 0.15% hits; AID 540267, 2011; in the data active = activity change below about -80%; inconclusive = between about -30% and that limit;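 also: parasites exposed to compound for two days anaerobically before the ATP read; % is scaled to controls: 0 for no effect and ±100 for the full control effect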
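ATP-content bioluminescence gauges trophozoite survival. Cells (100/well) receive compound and incubate anaerobically for 48 hrs at 37 deg C; detection reagent follows for 15-30 min at room temperature.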
An asterisk follows results filed as active; i = inactive; ? = inconclusive; nt = no result given. A selection: hits, their analogues and other compounds. The true share with any hit is near 2.3%. Unless noted, calls follow the shape of the dose curve; as a rule, active = well fitted curve in the direction sought with a large enough effect; inconclusive = small, poorly fitted or top-dose-only effect, or another doubt; inactive = no such curve, though single readings can be large; an effect the other way counts as inactive or inconclusive.

SMILES | ELG1 DNA repair | FUS yeast rescue | TRPV1 agonist | TRPV1 potentiator | Giardia killer
CCN(c1ccccc1)S(=O)(=O)c1cc(NC(=O)Nc2ccccc2C#N)ccc1Cl | 21µM* | nt | 16 | -1 | -3
COc1cc(OC)cc(-c2nc3nc(C)c(CCC(=O)Nc4ccc(Cl)cc4)c(C)n3n2)c1 | nt | i | nt | nt | nt
CCc1cccc(CC)c1NC(=O)C(Cc1ccccc1)NS(=O)(=O)c1cccc2nsnc12 (configuration not stated) | nt | i | nt | nt | nt
CCN(CC)C(=O)c1nc[nH]c1C(=O)N1CCN(C(=O)OC(C)(C)C)CC1 | 13% | i | -5 | -7 | 2
CO[C@H]1/C=C/O[C@@]2(C)Oc3c(C)c(O)c4c(O)c(c(C=NN5CCN(C)CC5)c(O)c4c3C2=O)NC(=O)/C(C)=C\C=C\[C@H](C)[C@H](O)[C@@H](C)[C@@H](O)[C@@H](C)[C@H](OC(C)=O)[C@@H]1C | -11% | ? | -4 | 5 | -26
COC(=O)c1ccc2c(=O)[nH]c(CSc3nc(-c4ccc(F)cc4)cs3)nc2c1 | ? | i | -2 | 7 | 2
COc1ccc(-c2nc(CSCC(=O)N3CCN(c4ccc(OC)cc4)CC3)c(C)o2)cc1 | nt | i | nt | nt | nt
O=C(N/N=C/c1ccc(Br)s1)c1ccccn1 | ? | i | 87* | -19 | -5
COc1ccc(N=C2SC(CC(=O)Nc3ccccc3F)C(=O)N2Cc2ccco2)cc1 (configuration not stated) | 23µM* | nt | 12 | 6 | 10
N#Cc1c(N2CCN(C(=O)c3ccccc3)CC2)nc(-c2ccccc2)c2c1CCCC2 | ? | i | 28 | -4 | 9
CC(C)N1C(=O)/C(=C\c2nc3ccccc3c(=O)n2-c2ccccc2)c2ccccc21 | 13µM* | nt | 8 | -6 | -3
O=C(c1ccc2c(c1)OCCO2)N1CCN(c2nc(-c3cccs3)nc3ccccc23)CC1 | nt | nt | nt | nt | -2
Cc1ccc(C)c(-n2c(N)c(C#N)c3nc4ccccc4nc32)c1 | nt | i | nt | nt | nt
CCOC(=O)c1ccc(CNC(=O)CSc2nc(NC(=O)c3ccccc3)c3c(C)c(C)oc3n2)cc1 | 15µM* | i | 25 | -2 | 2
OC(c1ccccc1)(c1ccccc1)C1CCN(CCCNc2cccc(OC(F)(F)F)c2)CC1 | nt | i | nt | nt | nt
CCc1nc2ccccc2c(C(=O)OCC(=O)Nc2ccc(S(=O)(=O)N3CCOCC3)cc2)c1C | 18µM* | i | 20 | -1 | 26
Cn1cc(C(=O)NCC2COc3ccccc3O2)c(=O)c2cc(S(=O)(=O)N3CCCCC3)ccc21 (configuration not stated) | 18µM* | i | -1 | 2 | 6
O=C(NCc1ccccc1)C(c1ccccc1)N(Cc1ccc2c(c1)OCO2)C(=O)Cc1cccs1 (configuration not stated) | 16µM* | i | 2 | ? | 1
COc1ccc(/C=C2\SC(=O)N(CCCC(=O)Nc3cc(Cl)ccc3C(=O)O)C2=O)cc1 | 2.1µM* | nt | nt | nt | -24
Cc1nnc(NC(=O)CSc2nnc(CCc3nc4ccccc4[nH]3)n2C)s1 | 0% | i | 3 | 4 | 7
COc1ccccc1CC(=O)N1CCN(S(=O)(=O)c2cccs2)CC1 | -7% | i | 4 | -16 | -11
CCc1nnc2c(Nc3ccc(N(CC)CC)cc3C)nc3ccccc3n12 | nt | i | nt | nt | nt
O=c1c(-c2ccccc2)c(-c2ccccc2)oc2cc(O)cc(O)c12 | -22% | i | -2 | 28 | 7
CCOC(=O)c1ccc(NC(=O)CSc2nc3c(c(=O)n2C)SC(C)C3)cc1 (configuration not stated) | 21µM* | i | 5 | -7 | 23
COc1ccc2nc3oc(C(=O)NC4CCN(Cc5ccccc5)CC4)cc3cc2c1 | ? | i | 0 | 2 | -5
SMILES | ELG1 DNA repair | FUS yeast rescue | TRPV1 agonist | TRPV1 potentiator | Giardia killer
COc1ccc([C@H]2CC(=O)C=C(c3cccc4c3Oc3ccccc3S4)C2)cc1OC | 18µM* | i | ? | 10 | -5
O=C(Nc1cc(-c2nc3ncccc3o2)ccc1Cl)c1ccc([N+](=O)[O-])o1 | -8% | i | -2 | -6 | -83*
COc1cc(C2CC(=O)Nc3c2c(C)nn3-c2nncc(-c3ccc(C)cc3)n2)cc(OC)c1OC (configuration not stated) | nt | i | nt | nt | nt
O=C1OCC(CO)(CO)N=C1NNc1cc(Cl)ccc1Cl | 29% | i | -1 | 0 | -12
CC(=O)c1sc(-c2ccc(F)cc2)cc1NS(=O)(=O)c1ccc(C)cc1 | 18µM* | i | -2 | 10 | -9
COc1cc(OC)c(OC)cc1/C=C1\CCC(C2CCCC2)C1=O (configuration not stated) | 7.3µM* | ? | 8 | -5 | 9
CCN(CC)S(=O)(=O)c1ccc2[nH]c(=O)cc(C(=O)Nc3ccc(C)c(S(=O)(=O)N(CC)CC)c3)c2c1 | 18µM* | ? | 2 | 6 | 5
COc1cc(-c2nnc(SCC(=O)N3c4ccccc4Sc4ccccc43)o2)cc(OC)c1OC | 7.3µM* | i | 5 | 1 | 13
Cc1ccc(NC(=O)NCc2c(-n3cccc3)sc3c2CCCC3)c(Cl)c1 | nt | i | nt | nt | nt
CC1=CC(C)C2(COC(c3ccc[n+](C)c3)OC2)C(C)C1 (configuration not stated) | 6.5µM* | i | -3 | 13 | 2
CCCCOc1ccc(C2C(=O)N(C3CCCCC3)CC(=O)N2CC2CCCO2)cc1 (configuration not stated) | 1% | 8.9µM* | ? | -10 | -10
Cc1ccc2[nH]c(CSc3nnc(NC(=O)c4ccc(Cl)cc4)s3)cc(=O)c2c1 | nt | i | nt | nt | nt
O=C(c1ccc(-c2cccc(Cl)c2)o1)N1CCN(c2ccc([N+](=O)[O-])cc2)CC1 | ? | i | 2 | -7 | 3
Nc1ccc(C(=O)N/N=C/c2sc(N3CCOCC3)nc2-c2ccccc2)cc1 | ? | i | -4 | -2 | -8
O=C(CCSc1ccc(Cl)cc1)N1CCN(c2ccc(O)cc2)CC1 | 8.2µM* | i | ? | -8 | 5
Cc1cccc(Cn2c(=O)c3c(nc4n3CCN4Cc3ccco3)n(C)c2=O)c1 | 21µM* | i | ? | -16 | 4
Cc1cn(CC(=O)NCCN2CCOCC2)c(=O)[nH]c1=O | nt | i | nt | nt | 6
CCc1ccc2[nH]c(=O)c(CN(CC3CCCO3)C(=S)NCc3ccco3)cc2c1 (configuration not stated) | 18µM* | i | -3 | -3 | -8
CCOC(=O)c1c(C)oc2nc(C)nc(NCC3CCN(Cc4ccc(Cl)cc4)CC3)c12 | nt | i | nt | nt | nt

Source: PubChem (National Center for Advancing Translational Sciences (NCATS))
